High-throughput results (PubChem)
IkB signaling – IkB Signaling; ABC-DLBCL IkBa-CBG/CBR dual luciferase ratio, 4 h; response scale: scaled: untreated 0%, proteasome inhibitor 100%; Potency, µM (series often up to 57.1 µM), for the others: at the top dose IkBa stabilization activation; hit rate 0.04% among 110,000; AID 445, 2006; active means well fitted curve in the direction sought with a large enough effect in the signal ratio, not every such curve was filed as active; inconclusive means small, poorly fitted or top-dose-only effect, or a change in a side signal; the % refers to the signal ratio;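 further: potency means the concentration at half of the fitted maximal effect; the direction sought is a rising ratio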
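Luminescence ratio of IκBα-fused green versus native red beetle luciferase in OCI-Ly3 cells, 4 h post-doxycycline with compound; red signal alone, scaled from basal (0%) to zero light (-100%), flagged nonspecific or cytotoxic effects.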
Epigenetic mod – qHTS Assay for Epigenetic Modulators; mouse C127i GFP locus derepression, cytometry, 30 h; Potency, µM (titrated, usually from 46.1 µM), for the others: top-dose GFP derepression (activation); hit rate 0.09% among 68,000; further: % of control where 0% means no effect
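Read-out is the number of GFP-positive cells, scored as fluorescent objects 20 to 120 um wide, reflecting derepression of a silenced CMV-GFP reporter in murine C127i cells after 30 h compound exposure at 37 C.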
Hsp90 Hop PPI – qHTS Assay for Disrupters of an Hsp90 Co-Chaperone Interaction; Potency, µM (titrated, usually from 57 µM), for inactives: at the highest dose activity change, negative = inhibition; hit rate 0.44% among 71,000; Hsp90 C-terminal peptide / TPR2A (Hop) interaction, human; AlphaScreen TPR2A-His6 binding biotin-Hsp90 C-terminal peptide; active means well fitted curve in either direction with a large enough effect; inconclusive means small, poorly fitted or top-dose-only effect, or another doubt; further: potency means the concentration at half of the fitted maximal effect; on the % scale 0 is the no-effect control and ±100 the full control effect
HBB splice mod – qHTS Assay for Modulators of Hemoglobin Beta Chain Splicing | hit rate 0.06% among 65,000 | Potency, µM (highest dose often 46.1 µM), for the others: at the highest dose activation, actives largely listed as activators | AID 925, 2007 | HBB splicing reporter cell assay, activation; EGFP reporter with mutant IVS2-654 intron; response scale: normalised to 500 nM splice-correcting PNA; further: potency means the concentration at half of the fitted maximal effect; 0% is about no effect
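Compounds were applied for 2 days to HeLa EGFP-654 cells, 500/well in Optimem with 2% FCS. The reporter's EGFP is disrupted by mis-splicing of beta-globin intron IVS2-654. Readout: summed well GFP fluorescence from 488 nm laser scanning; reference was 500 nM antisense […] 654 PNA.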
UbGFP stabilizer – Ubiquitin-GFP Assay | Ubiquitin-GFP reporter cells, proteasome inhibition, GFP fluorescence; response scale: untreated = 0%, 10 µM MG-132 = 100% | Potency, µM (titrated, usually from 45.9 µM), inactives show at the top dose activation (GFP accumulation), hits mostly activators | 67,000 tested, under 10 active; active means well fitted activation curve with a large enough effect, not every such curve was filed as active; inconclusive means small, poorly fitted or top-dose-only effect, or another doubt; inactive means no such curve, though single readings can be large or run the other way; further: potency means the concentration at half of the fitted maximal effect
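U2OS cells stably expressing ubiquitin(G76V)-GFP, seeded overnight in 0.5% FBS medium, were exposed to compounds (qHTS, 46 uM to 2.9 nM) for 4 hr at 37 °C. GFP-positive cells were counted by laser cytometry (488 ex/515 em), normalized between basal and 10 uM MG-132.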
* hit, by the source's call; ? = inconclusive; nt = not tested or not shown; ! = not confirmed by another sample; [ ] = dose if it differs, or a comment. This excerpt belongs to a sample that is enriched for hits. Unless noted, the call rests on the fitted dose curve; in most records, active means well fitted curve in the direction sought with a large enough effect; inconclusive means small, poorly fitted or top-dose-only effect, or another doubt; inactive means no such curve, though single readings can be large; an effect the other way counts as inactive or inconclusive.

SMILES | IkB signaling | Epigenetic mod | Hsp90 Hop PPI | HBB splice mod | UbGFP stabilizer
N#CC1=C(SCC(=O)c2ccc(Cl)cc2)NC2=C(C(=O)CCC2)C1c1ccco1 (configuration not stated) | nt | 10µM* | nt | nt | nt
Oc1cc(O)cc(/C=C\c2ccc(O)c(O)c2)c1 | 3% | 0% | ? | 1% | -7%
CC1(C)Cc2c(C#N)c(N3CCCC3)nc(-c3ccco3)c2CO1 | ? | nt | 25µM* | 0% | -7%
O=C1OC2(c3cc(Br)c(O)c(Br)c3Oc3c2cc(Br)c(O)c3Br)c2c(Cl)c(Cl)c(Cl)c(Cl)c21 | -9% | nt | ? | 2% | nt
c1ccc2c(c1)-c1cccc3c1c-2cc1ccccc13 | -2% | nt | 5µM* | 0% | nt
CC(C)(C)C1CCc2onc(C(=O)Nc3sc4c(c3C(N)=O)CCCC4)c2C1 (configuration not stated) | 13% | nt | nt | nt | nt
Nc1nc(Cl)nc2c1ncn2[C@@H]1O[C@@H](CO)[C@@H](O)[C@H]1O | ? | -2% | -7% | 0% | 0%
O=C(CC(=O)Nc1ccccn1)Nc1ccccn1 | 0% | 1% | -3% | nt | 2%
O=c1c(O)c(-c2ccc(O)c(O)c2)oc2cc(O)cc(O)c12 | ? | -1% | 13µM*! | 1%[20.6 µM] | -1%
COC(=O)C1=C(C)NC(C)=C(C(=O)OCCSc2ccccc2)[C@@H]1C | ? | -1% | 40µM* | nt | 2%
C=CC1=C(C)C2=Cc3c(C=C)c(C)c4[n]3[Sn+2][n]3c(c(C)c(CCC(=O)O)c3=CC3=NC(=C4)C(C)=C3CCC(=O)O)=CC1=N2 | 0% | 2% | 32µM* | nt | 3%
O=C(Oc1cccc2cccnc12)c1ccc(Br)o1 | -1% | 5µM* | 25µM* | nt | -2%
Cc1nc2cccnc2n1-c1cccc(C(=O)NCc2cccc(Cl)c2)c1 | -1% | nt | nt | nt | nt
c1cnc2c(c1)ccc1cccnc12 | 1%[11.4 µM] | 2%[9.22 µM] | 0.63µM* | 1%[9.22 µM] | 3%[9.17 µM]
CCN(CC)c1ccc2c(Cl)c(Br)c(=O)oc2c1 | ? | 10µM* | 25µM* | nt | ?
COc1ccc(Cn2c(SCC(=O)Nc3ccc(OC)cc3)nc3ccccc32)cc1 | 9% | nt | nt | nt | nt
CCCCn1nc(NC(=O)c2cccs2)c2cc3cc(OC)ccc3nc21 | ? | 4% | 20µM* | -1%[0.369 µM] | 1%
Cc1cc(OC2CCCCC2)nc(-c2ccccc2O)n1 | 2% | -2% | 3.2µM* | 0%[0.0738 µM] | 1%[9.17 µM]
CC(=O)Oc1ccc(/C=C\C(=O)C[C@@H]2O[C@@H](Oc3cc(OC(C)=O)c4c(c3)O[C@@H](c3ccc(OC(C)=O)cc3)CC4=O)[C@H](OC(C)=O)[C@H](OC(C)=O)[C@@H]2OC(C)=O)cc1 | -1%[11.4 µM] | -5%[9.22 µM] | 3% | nt | -3%
CCCCOn1c(C)c(C(=O)OCC)c2c3no[n+]([O-])c3ccc21 | 0% | -2% | 3% | 0% | -9%
N#C/C(=C\c1ccc(O)c(O)c1)C(=O)OCCc1cccs1 | 2% | -1% | 4µM* | nt | -3%
O=C1O/C(=C\Br)CC[C@@H]1c1cccc2ccccc12 | 5% | -1% | -11% | 0% | 0%
Cc1cc(OCc2ccc(F)cc2)nc(-c2ccccc2O)n1 | 0% | -2% | 25µM* | 0%[9.22 µM] | 0%
NCCCNCCCCNCCCN | 0% | 1% | -2% | -1% | 15%
c1ccc(/N=C2\N=C(Nc3ccccn3)c3ccccc32)nc1 | ? | 13µM* | -21% | 0%[57.5 µM] | -2%
SMILES | IkB signaling | Epigenetic mod | Hsp90 Hop PPI | HBB splice mod | UbGFP stabilizer
C[C@H]1[C@H](C)CC[C@@]2(C(=O)O)CC[C@]3(C)C(=CC[C@H]4[C@@]5(C)C[C@@H](O)[C@H](O)[C@@](C)(CO)[C@@H]5CC[C@@]43C)[C@@H]12 | -1%[11.4 µM] | -4%[9.22 µM] | 4% | nt | 1%
CO[C@@H]1/C=C\O[C@]2(C)Oc3c(C)c(O)c4c(O)c(c(/C=N\N5CCN(C)CC5)c(O)c4c3C2=O)NC(=O)/C(C)=C\C=C/[C@H](C)[C@H](O)[C@H](C)[C@H](O)[C@H](C)[C@H](OC(C)=O)[C@@H]1C | -1%[11.4 µM] | -2%[9.22 µM] | -16% | nt | -4%
C=C1C(=O)O[C@H]2C[C@@]3(C)CCCC(=C)[C@@H]3C[C@H]12 | 4%[11.4 µM] | 0%[9.22 µM] | -4% | nt | -3%
COc1ccc(Nc2ncc3nc(-c4cccs4)c(=O)n(Cc4cccc(OC)c4)c3n2)cc1 | 2%[11.4 µM] | ? | -2% | ? | 3%
O=C1NC(c2ccccn2)Nc2sc3c(c21)CCC3 (configuration not stated) | ? | -2% | 32µM* | 0% | 3%
CCOC(=O)C1CCN(Cc2ccc(O)c3ncccc23)CC1 | 15% | ? | 5µM* | nt | 0%
Nc1ccc2cc3ccccc3cc2c1 | 3.2µM* | nt | -22% | ? | nt
Cc1ccc2ccc3cccc4ccc1c2c34 | -1% | nt | 40µM* | 0% | nt
O=C(O)COc1ccccc1C1Nc2ccccc2-c2nnc(SCc3ccc(Cl)cc3)nc2O1 (configuration not stated) | 15% | nt | nt | nt | nt
CC(C)[C@@H](CC(=O)N[C@@H]1CCNC[C@H]1C(=O)N[C@H](CC(=O)N[C@@H](CCC(=O)O)CC(=O)O)Cc1c[nH]c2ccccc12)NC(=O)C[C@H](CO)NC(=O)[C@@H]1CNCC[C@H]1N | 0% | nt | 32µM* | -1% | nt
COc1ccc2nc(N3CCC(C)CC3)c(C#N)cc2c1 | 1% | 6% | 25µM* | 0%[57.5 µM] | 7%
C[C@@H]1O[C@@H](OC[C@@H]2O[C@@H](Oc3c(-c4ccc(O)c(O)c4)oc4cc(O)cc(O)c4c3=O)[C@H](O)[C@H](O)[C@@H]2O)[C@H](O)[C@H](O)[C@@H]1O | -1%[11.4 µM] | -5%[9.22 µM] | 1% | nt | 3%
COc1ccc2nc(N3CCC(O)CC3)c(C#N)cc2c1 | -2% | 3% | 4% | nt | -8%
Nc1nc(Sc2ccc([N+](=O)[O-])c3nonc23)c2[nH]cnc2n1 | 4µM* | ? | -5%[11 µM] | 3.2µM* | -8%[9.17 µM]
CCOC(=O)c1c2c(n3ccccc13)C(=O)c1ccccc1C2=O | -5%[11.4 µM] | 7%[9.22 µM] | -17%[11 µM] | 3.2µM* | -9%[9.17 µM]
COc1ccc(-c2cc(C(F)(F)F)nc(N3CCCCC3)n2)cc1OC | 1% | -1% | 25µM* | 1% | 3%
CCOC(=O)c1[nH]cnc1C(=O)Nc1ccccn1 | -1% | -2% | -1% | -1%[9.22 µM] | -18%
N#CC1=C(N)Oc2c(ccc3cccnc23)C1c1cccnc1 (configuration not stated) | ? | 20% | 32µM* | 0%[57.5 µM] | 2%
C[C@@]12CCC(=O)C=C1CC[C@@H]1[C@@H]2[C@H](O)C[C@]2(C)[C@@H]1CC[C@]2(O)C(=O)COC(=O)CCC(=O)O | 0.13µM* | -1% | -7% | 2% | 0%
CCN1CCN(Cc2c(O)ccc3c(C)c(-c4ccccc4)c(=O)oc23)CC1 | -4% | nt | nt | nt | nt
CN[C@@H]1[C@H](O)[C@H](NC)[C@@H]2O[C@]3(O)C(=O)C[C@@H](C)O[C@H]3O[C@@H]2[C@H]1O | 1%[11.4 µM] | -5%[9.22 µM] | ? | nt | 8%
CCOC(=O)CSc1cccc2cccnc12 | ? | ? | 16µM* | 8% | -5%
